Laboratory results from PubChem BioAssay (NCATS).
Where “and” joins values, the source holds several entries; their conditions need not be identical. Equal entries are not always repeated. Results filed as inconclusive are left out. Calls of active or inactive are those of the source. Unless noted, calls come from the whole dose curve; as a rule, active = well fitted curve in either direction with a large enough effect (not every such curve was filed as active); inconclusive = small, poorly fitted or top-dose-only effect, or another doubt; inactive = flat fitted curve, though single readings scatter.

How the values were obtained:
[1] = AP1 Signaling Pathway (AID 357); settings: ME-180 AP-1-bla reporter, EGF-induced, beta-lactamase ratio, 5 h; note: % is set by controls: 0 for no effect and ±100 for the full control effect
Outline: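 AP-1-bla ME-180 cells with beta-lactamase reporter under AP-1 response element, stimulated with EC50 EGF; compounds titrated, 5 hours at 37 degrees Celsius. CCF4 read at 460/530 nm ratio; positive and negative modulators judged by AC50.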

[2] = biological target: Cytochrome P450 1A2 (Homo sapiens) (UniProt P05177); test: p450-cyp1a2 (AID 410; calls by dose curve;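 note: -100% = full effect of reference inhibitor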); settings: recombinant CYP1A2, luciferin-ME demethylation, luminescence; series mostly up to 25.6 µM
Outline: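 20nM CYP1A2, 100uM Luciferin-ME (=Km), 100mM KPO4; cpd 10 min RT; +NADPH regen, 60 min RT; stop/detect 20 min; luminescence. Normalized to furafylline 57 uM = full inhibition.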

[3] = NFAT Signaling Pathway (AID 444); settings: Jurkat NFAT-bla M1, carbachol, beta-lactamase ratio, 5 h;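 note: carbachol stimulus at about its EC50 of 1 µM final; % is set by controls: 0 for no effect and ±100 for the full control effect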
Outline: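 Jurkat cells carrying an NFAT-driven β-lactamase reporter and co-transfected muscarinic M1 receptor were treated with compound plus carbachol (1 uM final, an EC50 level) for 5 h at 37 °C. CCF4 loading followed for 1 h at RT; 460/530 nm ratio gave %activity.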

[4] = Stat Signaling Pathway (AID 446); settings: ME-180 (cervical carcinoma) SIE beta-lactamase reporter, IL-6 stimulated, 5 h;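 note: ME-180 cervical cancer cells given 40 pM IL-6 alongside compound; SIE-controlled beta-lactamase reporter measured as 460/530 nm FRET emission ratio; % is set by controls: 0 for no effect and ±100 for the full control effect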
Outline: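 Emission at 460 and 530 nm (excitation 405 nm) reports SIE-controlled beta-lactamase in ME-180 cells. Cells received compound with 40 pM IL-6 for 5 hrs at 37 C; data scaled between 300 pM IL-6 and 125 nM JAK-inhibitor controls.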

[5] = biological target: Mitogen-activated protein kinase 10 (Mus musculus) (UniProt Q61831); test: JNK3 AlphaScreen Assay (AID 530); settings: JNK3 lysate, c-Jun phosphorylation; series mostly up to 57.1 µM;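 note: kinase came from lysate of stimulated human HepG2 cells; signal reports phosphorylation of biotinylated GST-cJun 1-79 at Ser73 with 10 µM ATP; % is set by controls: 0 for no effect and ±100 for the full control effect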
Outline: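 Biotinylated GST-cJun(1-79) served as substrate for JNK3 in HepG2 lysates stimulated with IL-1beta and TNF-alpha. ATP was 10 uM final, pH 7.6. Ser73 phosphorylation was quantified by AlphaScreen (680 nm excitation).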

[6] = biological target: Glucocorticoid receptor (Homo sapiens) (UniProt P04150); test: GR-GFP Redistribution (AID 450;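 active = compounds whose dose series gives a full or clear partial fitted curve of increased nuclear translocation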; note: potency is the fitted concentration of half-maximal effect); settings: U2OS GR-GFP nuclear translocation, laser cytometry, 2 h
[7] = biological target: Glucocorticoid receptor (Homo sapiens) (UniProt P04150); test: GR-EFC Redistribution (AID 451; calls by dose curve; note: potency is the fitted concentration of half-maximal effect); settings: CHO-K1 GR-EFC translocation, beta-gal luminescence, 2 h
Outline: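 CHO-K1 cells stably expressing nuclear-localized β-gal enzyme acceptor and GR fused C-terminally to the enzyme donor fragment; ligand-driven nuclear translocation restores β-gal by complementation. Compounds titrated up to 46 uM final, 2 h at 37 °C; luminescence read.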

[8] = Cell Viability - BJ (AID 421; calls by dose curve;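 note: potency is the fitted concentration of half-maximal effect; cells exposed to compound for 40 hours at 37 °C before readout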); settings: BJ fibroblast viability, qHTS
Outline: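 Cytotoxicity in human BJ foreskin fibroblasts is scored as loss of cellular ATP after a 40-hour exposure, measured by luciferase luminescence. Controls are DMSO and 100 uM tamoxifen.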

[9] = Cell Viability - Jurkat (AID 426;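 active = dose-dependent loss of cell ATP signal giving a full or clear fitted curve, ranked by lower potency value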;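 note: potency is the fitted concentration of half-maximal effect; cells exposed to compound for 40 hours at 37 °C before ATP read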); settings: qHTS
Outline: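 Luminescent ATP read-out (CellTiter-Glo, 20 min at room temperature) after 40 hr compound exposure at 37 °C of Jurkat E6-1 cells, 5000/well. Decreased ATP taken as cytotoxicity; AC50 from standard Hill equation.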

[10] = Cell Viability - Hek293 (AID 427;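 active = compounds whose dose-response curve shows a full or clear partial loss of cell viability, called from curve shape rather than a numeric limit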;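 note: potency is the fitted concentration of half-maximal effect; cells exposed to compound for 40 hours at 37 °C before reading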); settings: qHTS
Outline: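 qHTS, human embryonic kidney (adenovirus-transformed) cells; 40 hr cpd, 37 °C; CellTiter-Glo ATP luminescence. Norm: DMSO = 0, 100 uM tamoxifen = 100% inhibition. Hill-fit AC50.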

[11] = Cell Viability - HepG2 (AID 433; calls by dose curve;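 note: potency is the fitted concentration of half-maximal effect; potency for ATP loss meaning cytotoxicity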); settings: qHTS
Outline: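 Read-out is luciferase-based quantitation of cellular ATP as a measure of viable HepG2 cells after 40 h treatment at 37 °C. Signal decrease is scaled between DMSO-only and 100 uM tamoxifen controls, with AC50 fitted by the Hill equation.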

[12] = Cell Viability - MRC5 (AID 434; calls by dose curve;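 note: potency is the fitted concentration of half-maximal effect; cells exposed to compound for 40 hours at 37 °C; potency reflects cytotoxicity seen as loss of intracellular ATP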); settings: MRC5 lung fibroblast viability, qHTS
Outline: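 Decrease in intracellular ATP, quantified by luciferase light output, reflects compound toxicity toward MRC5 cells exposed for 40 hr in complete culture medium. Concentration-response curves, scaled between DMSO and 100 uM tamoxifen, gave AC50 values.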

[13] = Cell Viability - SK-N-SH (AID 435; calls by dose curve; note: potency is the fitted concentration of half-maximal effect); settings: SK-N-SH neuroblastoma cell viability qHTS
Outline: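 Luminescent ATP signal served as the viability read-out after 40 hours of compound treatment of human neuroblastoma SK-N-SH cells. Concentration-response data, scaled between DMSO and 100 uM tamoxifen, gave AC50 values by standard Hill modeling.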

[14] = Cell Viability - HUV-EC-C (AID 542; active = well fitted curve in the direction sought with a large enough effect; an effect the other way counts as inactive or inconclusive; note: % is set by controls: 0 for no effect and ±100 for the full control effect; nearly all actives have a fitted effect of over 35% in size); settings: HUV-EC-C endothelial cell viability, qHTS; series mostly up to 92.2 µM
Outline: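 Luminescent ATP read-out (CellTiter-Glo, 20 min room temperature) after 40 hr compound treatment of HUV-EC-C cells at 37 °C. Concentration-response data fitted with the standard Hill equation to give AC50; tamoxifen and doxorubicin served as positive controls.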

[15] = Cell Viability - H-4-II-E (AID 543; active = well fitted curve in the direction sought with a large enough effect; an effect the other way counts as inactive or inconclusive; note: % is set by controls: 0 for no effect and ±100 for the full control effect; nearly all actives have a fitted effect of over 35% in size); settings: H-4-II-E rat hepatoma viability; series mostly up to 92.2 µM
Outline: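 qHTS, rat hepatoma H-4-II-E, 1500 cells/well; 40 hr compound exposure, 37 °C; CellTiter-Glo ATP luminescence after 20 min RT; AC50 by standard Hill fit.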

[16] = Cell Viability - Renal Proximal Tubule (AID 545; active = well fitted curve in the direction sought with a large enough effect; an effect the other way counts as inactive or inconclusive;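 note: 0% = DMSO only and -100% = 100 µM tamoxifen; nearly all actives have a fitted effect of over 40% in size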); settings: renal proximal tubule cells viability, primary cells of rat origin; series mostly up to 91.7 µM
Outline: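 Luminescent ATP signal (CellTiter-Glo) served as the viability read-out after 40 hr compound exposure of freshly isolated rat proximal tubule cells at 37 °C. Concentration-dependent ATP loss was fitted with the Hill equation to give AC50.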

[17] = Cell Viability - Mesenchymal (AID 546; active = well fitted curve in the direction sought with a large enough effect; an effect the other way counts as inactive or inconclusive;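 note: cells exposed to compound for 40 hours before reading; 0% = DMSO only and -100% = 100 µM tamoxifen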); settings: mesenchymal cells viability, qHTS; series mostly up to 91.7 µM
Outline: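 In this qHTS cytotoxicity format, glomerulus-derived human mesenchymal kidney cells received compound for 40 hr, then luciferase-based ATP quantitation. Concentration-response data were fitted with the Hill equation.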

[18] = Cell Viability - NIH 3T3 (AID 541; active = well fitted curve in the direction sought with a large enough effect; an effect the other way counts as inactive or inconclusive;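 note: plate controls were DMSO alone for no effect and tamoxifen positive control for full effect; nearly all actives have a fitted effect of over 25% in size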); settings: NIH 3T3 cell viability, qHTS; activity change, negative = cytotoxicity: at 92.2 µM (top of the series)
Outline: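 qHTS format; 40 hr compound exposure, 37 °C; CellTiter-Glo luminescence (cellular ATP) read-out after 20 min at RT. Decrease in ATP = cytotoxicity; AC50 from standard Hill fit.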

[19] = Cell Viability - SH-SY5Y (AID 544; active = well fitted curve in the direction sought with a large enough effect; an effect the other way counts as inactive or inconclusive;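 note: 0% = DMSO alone and -100% = 100 µM tamoxifen; nearly all actives have a fitted effect of over 55% in size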); settings: SH-SY5Y neuroblastoma cell viability; series mostly up to 92.2 µM
Outline: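 SH-SY5Y, 1500 cells/well, 5 hr pre-incubation 37 °C; cpd 40 hr 37 °C; CellTiter-Glo 20 min RT; luminescence (ATP) read. qHTS concentration-response, Hill fit → AC50. Tamoxifen, doxorubicin as positive controls.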

Chain of Glucocorticoid receptor (Homo sapiens) (P04150 whole entry, looked up, the tested form may be a part): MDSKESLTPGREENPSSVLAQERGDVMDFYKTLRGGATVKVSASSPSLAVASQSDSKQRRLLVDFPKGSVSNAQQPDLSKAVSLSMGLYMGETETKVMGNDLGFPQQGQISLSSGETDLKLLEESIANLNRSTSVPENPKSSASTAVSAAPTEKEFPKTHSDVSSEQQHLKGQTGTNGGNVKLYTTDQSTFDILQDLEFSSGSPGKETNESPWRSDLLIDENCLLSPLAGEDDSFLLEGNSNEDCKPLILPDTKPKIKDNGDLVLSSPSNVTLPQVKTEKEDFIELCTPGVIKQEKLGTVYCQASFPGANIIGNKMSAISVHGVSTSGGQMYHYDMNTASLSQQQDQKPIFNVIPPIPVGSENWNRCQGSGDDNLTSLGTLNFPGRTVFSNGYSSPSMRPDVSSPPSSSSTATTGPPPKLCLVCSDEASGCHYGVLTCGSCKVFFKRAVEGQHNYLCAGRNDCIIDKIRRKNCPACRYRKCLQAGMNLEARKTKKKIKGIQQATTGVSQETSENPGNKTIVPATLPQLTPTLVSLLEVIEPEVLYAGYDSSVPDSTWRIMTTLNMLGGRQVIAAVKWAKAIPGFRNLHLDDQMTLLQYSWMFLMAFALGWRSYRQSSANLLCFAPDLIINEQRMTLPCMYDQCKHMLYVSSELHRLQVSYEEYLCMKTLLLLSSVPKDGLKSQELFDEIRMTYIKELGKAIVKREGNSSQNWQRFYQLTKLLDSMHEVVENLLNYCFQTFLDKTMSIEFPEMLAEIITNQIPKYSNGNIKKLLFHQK
Chain of Cytochrome P450 1A2 (Homo sapiens) (P05177 whole entry, looked up): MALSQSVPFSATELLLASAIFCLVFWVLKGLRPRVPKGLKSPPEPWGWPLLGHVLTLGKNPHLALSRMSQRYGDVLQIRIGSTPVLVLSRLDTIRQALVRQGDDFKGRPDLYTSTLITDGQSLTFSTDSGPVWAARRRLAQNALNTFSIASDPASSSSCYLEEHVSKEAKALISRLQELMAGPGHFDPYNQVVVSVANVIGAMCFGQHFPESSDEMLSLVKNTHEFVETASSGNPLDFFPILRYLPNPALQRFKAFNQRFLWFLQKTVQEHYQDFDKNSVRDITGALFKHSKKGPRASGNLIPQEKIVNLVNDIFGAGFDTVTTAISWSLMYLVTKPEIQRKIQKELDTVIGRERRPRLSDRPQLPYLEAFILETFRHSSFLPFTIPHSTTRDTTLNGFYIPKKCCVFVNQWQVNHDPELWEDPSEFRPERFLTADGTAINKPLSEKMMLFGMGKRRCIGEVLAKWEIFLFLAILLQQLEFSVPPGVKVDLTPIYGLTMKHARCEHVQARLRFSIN

COc1ccc(Cl)cc1C(=O)NCCc1ccc(S(=O)(=O)NC(=O)NC2CCCCC2)cc1
inactive: activity change, negative = inhibition ([1]; at 17.2 µM (top of the series)) -12.3% and -19.5% | activity change, negative = inhibition ([1]; at 38 µM (top of the series)) -26.7% | Potency [2] | activity change, negative = inhibition ([3]; at 17.2 µM (top of the series)) -3.12% and -29.5% | activity change, negative = inhibition ([3]; at 38 µM (top of the series)) 0.0491% | activity, negative = inhibition ([4]; at 17.2 µM (top of the series)) -3.96% and -3.07% | activity, negative = inhibition ([4]; at 38 µM (top of the series)) 4.48% | Potency [5]

NS(=O)(=O)c1cc2c(cc1Cl)NC(CSCc1ccccc1)=NS2(=O)=O
inactive: activity change, negative = inhibition ([1]; at 17.2 µM (top of the series)) -6.04% and -5.71% | Potency [2] | activity change, negative = inhibition ([3]; at 17.2 µM (top of the series)) -9.25% and 1.09% | activity, negative = inhibition ([4]; at 17.2 µM (top of the series)) -11% and 0.218% | Potency [6] > 20.6 µM | Potency [7] > 20.6 µM | Potency [5]

NS(=O)(=O)c1cc2c(cc1C(F)(F)F)NC(Cc1ccccc1)NS2(=O)=O (stereo not drawn)
inactive: activity change, negative = inhibition ([1]; at 17.2 µM (top of the series)) -11.1% | activity change, negative = inhibition ([3]; at 17.2 µM (top of the series)) 0.596% | activity, negative = inhibition ([4]; at 17.2 µM (top of the series)) 1.32%

Nc1ccc(S(=O)(=O)Nc2nccs2)cc1
inactive: activity change, negative = inhibition ([1]; at 17.2 µM (top of the series)) -3.49% | Potency [2] | Potency [8] > 92 µM | Potency [9] > 92 µM | Potency [10] > 92 µM | Potency [11] > 92 µM | Potency [12] > 92 µM | Potency [13] > 92 µM | activity change, negative = inhibition ([3]; at 17.2 µM (top of the series)) 2.2% | activity, negative = inhibition ([4]; at 17.2 µM (top of the series)) -1.46% | Potency [6] > 20.6 µM | Potency [7] > 20.6 µM | Potency [5] | Potency [14] | Potency [15] | Potency [16] | outcome [17]

Cc1cc(CC(=O)O)n(C)c1C(=O)c1ccc(Cl)cc1
inactive: activity change, negative = inhibition ([1]; at 17.2 µM (top of the series)) 2.5% | Potency [8] > 92 µM | Potency [9] > 92 µM | Potency [10] > 92 µM | Potency [11] > 92 µM | Potency [12] > 92 µM | Potency [13] > 92 µM | activity change, negative = inhibition ([3]; at 17.2 µM (top of the series)) 1.18% | activity, negative = inhibition ([4]; at 17.2 µM (top of the series)) 8.99% | Potency [6] > 20.6 µM | Potency [7] > 20.6 µM | Potency [5] | Potency [18] | Potency [14] | Potency [15] | Potency [19] | Potency [16] | outcome [17]
